Experimental data from PubChem BioAssay (EPA / NIEHS).
Active and inactive are the calls of the source. How the source made its calls: active means hit-call score of the fitted dose curve at least 0.9, where 1 is the maximum; inactive means score below 0.9.

Key:
Settings in all cases: mRNA level, 48 h; actives raise or lower the signal
[1] = read-out: Apolipoprotein A-V (APOA5) gene, APOA5 (gene 116519); assay: LTEA_HepaRG_APOA5: Life Technologies and Expression Analysis (LTEA) Assay for Apolipoprotein A-V (APOA5) gene using HepaRG (AID 2283474)
In short: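 Concentration-response of APOA5 expression in HepaRG: eight half-log doses to 100 uM, 48 h, qRT-PCR normalized to ACTB/GAPDH/POLR2A, bidirectional fitting with 0.5% DMSO as baseline.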

[2] = read-out: Apoptosis regulator Bcl-2 (Homo sapiens) (UniProt P10415); assay: LTEA_HepaRG_BCL2: Life Technologies and Expression Analysis (LTEA) Assay for Bcl-2 gene using HepaRG (AID 2283475);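 further: BCL2 transcript by TaqMan qRT-PCR normalised to ACTB GAPDH and POLR2A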
Procedure: LTEA_HepaRG is a cell based, multiplexed-readout assay that uses HepaRG, a human liver cell line, with measurements taken at 48 hours after chemical dosing on a 96-well plate.LTEA_HepaRG_BCL2 is one of 102 assay component(s) measured in the LTEA HepaRG cell culture assay. It is a marker of Cell proliferation, survival, death.Data from the assay component LTEA_HepaRG_BCL2 was analyzed into 1 endpoint. This assay endpoint, LTEA_HepaRG_BCL2, was analyzed with bidirectional fitting relative to DMSO as the negative control and baseline of activity. Using a type of inducible reporter, measures of mRNA induction for gain or loss-of-signal activity can be used to understand regulation of transcription factor activity. To generalize the intended target to other relatable targets, this assay endpoint is annotated to the cell cycle intended target family, where the subfamily is Cell proliferation, survival, death.
A total of 1060 chemcials from the ToxCast library were tested in eight-point concentration-response experiments. Cell culture and cytotoxicity assays were conducted at Thermo Fisher Scientific's Custom Services facility (Madison, WI). A single lot of human HepaRG cells (Thermo Fisher Scientific, Frederick, MD) was used for the cell culture experiments. 96-well format collagen type I coated plates of human HepaRG cells were prepared using established methods. Briefly, cryopreserved HepaRG cells were thawed, plated at a density of approximately 100,000 cells/well in HepaRG Thaw, Plate, and General Purpose media (HPRG770, Thermo Fisher Scientific), and incubated for 48 hours. […] Fluidigm's 96.96 Dynamic ArrayTM (Fluidigm, Amsterdam, the Netherlands) technology was used for gene expression analyses by quantitative reverse transcription polymerase chain reaction (qRT-PCR, performed by Quintiles/Expression Analysis, Durham, NC)89. […]

[3] = read-out: Bcl-2 (BID) gene, BID (gene 637); assay: LTEA_HepaRG_BID: Life Technologies and Expression Analysis (LTEA) Assay for Bcl-2 (BID) gene using HepaRG (AID 2283476)
In short: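 Differentiated HepaRG cells in serum-free induction medium were exposed in duplicate for 48 h to eight half-log concentrations up to 100 uM in 0.5% DMSO. BID mRNA was quantified by qRT-PCR, normalized to ACTB, GAPDH and POLR2A.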

Caspase-3 (Homo sapiens) = Caspase-3 (Homo sapiens) (UniProt P42574); assay: LTEA_HepaRG_CASP3: Life Technologies and Expression Analysis (LTEA) Assay for cysteine-aspartic acid protease (CASP3) using HepaRG (AID 2283477)
In short: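 Transcript-level assay: CASP3 mRNA in human HepaRG after 48 h treatment, eight half-log concentrations from 100 uM in 0.5% DMSO, quantified by qRT-PCR.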

[4] = read-out: Cytochrome P450 (CYP24A1), CYP24A1 (gene 1591); assay: LTEA_HepaRG_CYP24A1: Life Technologies and Expression Analysis (LTEA) Assay for Cytochrome P450 (CYP24A1) using HepaRG (AID 2283478)
In short: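 Gene expression of CYP24A1 by TaqMan qRT-PCR in HepaRG after 48 h treatment, highest concentration 100 uM; activity fitted in both directions relative to DMSO vehicle.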

[5] = read-out: Cytochrome P450 (CYP1A2), CYP1A2 (gene 1544); assay: LTEA_HepaRG_CYP1A2: Life Technologies and Expression Analysis (LTEA) Assay for Cytochrome P450 (CYP1A2) using HepaRG (AID 2283479)
In short: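 In duplicate wells, HepaRG cultures maintained in 0.5% DMSO were treated 48 h across an 8-point, half-log series topping at 100 uM; phenobarbital (1 mM) served as induction control. Expression was read by qRT-PCR.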

[6] = read-out: cysteine-aspartic acid protease (CASP8), CASP8 (gene 841); assay: LTEA_HepaRG_CASP8: Life Technologies and Expression Analysis (LTEA) Assay for cysteine-aspartic acid protease (CASP8) using HepaRG (AID 2283480)
In short: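 Differentiated human HepaRG cells, plated 48 h then switched to serum-free induction medium, were exposed in duplicate for 48 h to 8 half-log concentrations up to 100 uM in 0.5% DMSO. CASP8 mRNA was quantified by qRT-PCR, normalized to ACTB/GAPDH/POLR2A.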

[7] = read-out: Cytochrome P450 (CYP2B6), CYP2B6 (gene 1555); assay: LTEA_HepaRG_CYP2B6: Life Technologies and Expression Analysis (LTEA) Assay for Cytochrome P450 (CYP2B6) using HepaRG (AID 2283481)
In short: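 Human HepaRG, 48 h dosing, 0.5% DMSO vehicle, top dose 100 uM. CYP2B6 transcript by qRT-PCR, housekeeping-normalized, bidirectional curve fit.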

[8] = read-out: Cytochrome P450 2C19 (Homo sapiens) (UniProt P33261); assay: LTEA_HepaRG_CYP2C19: Life Technologies and Expression Analysis (LTEA) Assay for CYP2C19 using HepaRG (AID 2283482)
In short: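 Endpoint: CYP2C19 mRNA change, bidirectional fit vs 0.5% DMSO. Cells: HepaRG, 48 h exposure, eight-point series topping at 100 uM. Quantitation: qRT-PCR normalized to ACTB, GAPDH, POLR2A.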

CYP2C8 (gene 1558) = assay: LTEA_HepaRG_CYP2C8: Life Technologies and Expression Analysis (LTEA) Assay for CYP2C8 using HepaRG (AID 2283483)
In short: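 Differentiated human HepaRG cells were exposed for 48 h in serum-free induction medium to eight half-log concentrations up to 100 uM in 0.5% DMSO, in duplicate. CYP2C8 mRNA was measured by TaqMan qRT-PCR, normalized to ACTB, GAPDH and POLR2A, and fitted bidirectionally against DMSO.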

Apoptosis regulator Bcl-2 (Homo sapiens), sequence (P10415 whole entry, looked up): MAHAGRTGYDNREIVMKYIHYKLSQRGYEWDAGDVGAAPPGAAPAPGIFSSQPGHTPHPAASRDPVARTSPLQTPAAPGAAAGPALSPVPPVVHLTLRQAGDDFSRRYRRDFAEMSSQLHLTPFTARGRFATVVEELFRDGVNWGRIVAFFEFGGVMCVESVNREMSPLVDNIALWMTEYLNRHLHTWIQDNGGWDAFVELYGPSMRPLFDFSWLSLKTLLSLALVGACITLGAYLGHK
Caspase-3 (Homo sapiens), sequence (P42574 whole entry, looked up): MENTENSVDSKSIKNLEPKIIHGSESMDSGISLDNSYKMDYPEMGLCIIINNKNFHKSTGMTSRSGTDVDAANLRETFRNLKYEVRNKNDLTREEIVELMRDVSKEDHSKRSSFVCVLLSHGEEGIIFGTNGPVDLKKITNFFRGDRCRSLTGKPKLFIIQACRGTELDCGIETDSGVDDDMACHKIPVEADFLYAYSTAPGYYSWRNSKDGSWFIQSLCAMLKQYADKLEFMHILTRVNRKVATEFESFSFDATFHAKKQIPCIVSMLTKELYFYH
Cytochrome P450 2C19 (Homo sapiens), sequence (P33261 whole entry, looked up): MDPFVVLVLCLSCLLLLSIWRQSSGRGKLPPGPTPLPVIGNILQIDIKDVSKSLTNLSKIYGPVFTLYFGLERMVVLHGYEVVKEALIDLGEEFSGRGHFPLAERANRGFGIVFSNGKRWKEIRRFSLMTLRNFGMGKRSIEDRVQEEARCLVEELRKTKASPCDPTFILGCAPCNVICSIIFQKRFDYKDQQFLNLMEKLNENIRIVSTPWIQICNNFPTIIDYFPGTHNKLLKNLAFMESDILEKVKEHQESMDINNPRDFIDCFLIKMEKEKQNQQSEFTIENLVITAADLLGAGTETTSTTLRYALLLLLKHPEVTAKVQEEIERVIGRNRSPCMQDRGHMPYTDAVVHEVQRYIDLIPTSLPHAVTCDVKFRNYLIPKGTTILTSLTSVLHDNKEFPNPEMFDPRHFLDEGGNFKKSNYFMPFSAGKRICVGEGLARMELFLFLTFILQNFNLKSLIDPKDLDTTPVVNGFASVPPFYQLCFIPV

SMILES	outcome [1]	outcome [2]	outcome [3]	outcome (Caspase-3 (Homo sapiens))	outcome [4]	outcome [5]	outcome [6]	outcome [7]	outcome [8]	outcome (CYP2C8 (gene 1558))	AC50 [5]	AC50 [7]
C1CNCCN1	inactive	inactive	inactive	inactive	inactive	inactive	inactive	inactive	inactive	inactive		
Nc1ccc(C(=O)O)cc1	inactive	inactive	inactive	inactive	inactive		inactive	inactive	inactive	inactive	50 µM (active)	
Cc1ccc([N+](=O)[O-])cc1N	inactive	inactive	inactive	inactive	inactive		inactive		inactive	inactive	26.8 µM (active)	18.4 µM (active)
